Each structure is given as a SMILES string. About 4,300 (8.3%) of roughly 52,000 compounds were called active. This excerpt belongs to a sample that is enriched for actives. A number with no mark means an inactive call. No stated cut-off is given here; in the data, active means survival mostly below about 52% (no sharp cut-off); inactive means mostly above about 56%.

This assay relates to DeltatarO mutant. The assay is described as follows: S. aureus survival, RN4220 and DeltatarO strains – OD600, teichoic acid synthesis inhibitors, primary screen (AID 463173). Particulars: S. aureus RN4220 wild type/DeltatarO growth, OD600, 18 h, stronger effect = lower value, screened at 18.75 µg/mL (by protocol).
`CC(C)OCCCN1C(=O)c2[nH]nc(-c3ccccc3O)c2C1c1cccc(OCc2ccccc2)c1` (configuration not stated): the survival is 49%.

Regarding `COc1ccc(-n2ncc(C(=O)N3CCN(C(=O)c4ccco4)CC3)c2C2CCN(C(=O)OC(C)(C)C)CC2)cc1`, the survival was 86%.

As to `CC(=O)Nc1ccccc1OCc1cc(=O)n2c3c(sc2n1)CCCC3`, the survival is 120%.

For `Cc1ccc2c(c1)-c1nc(-c3ccccc3)cc(-c3ccccc3)c1CO2`, the survival was 91%.

On to `CC(=O)Nc1ccc(-n2cc3c(c2-c2ccc(C)cc2)c(=O)n(C)c(=O)n3C)cc1`, for which the survival is 92%.

As for `Cc1cc(C)cc(NC(=O)c2cc(S(=O)(=O)N3CCCC3)ccc2F)c1`, the survival is 92%.

`CCCCn1c(CNC(=O)C23CC4CC(CC(C4)C2)C3)nnc1SCC(=O)Nc1ccc(F)cc1`: the survival was 54% (active).

On to `COc1ccc(C)cc1NC(=O)c1c(C(=O)Nc2cccc(C)c2C)sc2nc(C)cc(=O)n12`, for which the survival is 61% (active).

Take `CCC(C)NC(=O)CCCc1nnc2n(CC(C)C)c(=O)c3sccc3n12` (configuration not stated): the survival is 94%.

In the case of `Cc1ccc(CNC(=O)c2sc3nc(-c4ccccc4)cn3c2C)cc1`, the survival is 123%.

Take `CC(=O)Nc1ccc(C(=O)Nc2ccc3c(c2)N(C2CCCC2)C(=O)c2ccccc2S3)cc1`: the survival was -4% (active).

As to `NC(=O)N/N=C/c1ccc(-c2ccc(Cl)cc2)o1`, the survival is 87%.

Consider `CCN(CCCNC(=O)c1cc2c(=O)n(C)c3ccccc3c2s1)c1ccccc1`, for which the survival is 57%.

For `Cc1cc(C)cc(Nc2nc3cc(Cl)c(Cl)cc3nc2-n2nc(C)cc2C)c1`, the survival is 89%.

As to `Cc1ccc(S(=O)(=O)NC(C)(C)CN2CCCCC2)cc1`, the survival was 96%.

With `COc1ccc(NC(=O)Cn2nnc(C(=O)Nc3ccc(F)c(Cl)c3)c2N)cc1OC`, the survival was 37% (active).

For `CCn1c(SCC(=O)c2ccc(Br)cc2)nnc1-c1ccncc1`, the survival was 99%.

Take `Cc1cccc(C(=O)Nc2cc(-c3nc4cccnc4s3)ccc2C)c1`: the survival was 45% (active).

In the case of `COc1ccc(C(=O)c2cn(Cc3ccc(F)cc3)c3ccc(C)cc3c2=O)cc1`, the survival is 24% (active).

As for `Cc1ccc(Cl)cc1NC(=O)C1CCN(C(=O)c2cnn(-c3ccccc3)c2-n2cccc2)CC1`, the survival was 71%.

Consider `O=C(CSc1nc2ccccc2nc1Cc1ccccc1)Nc1ccc2c(c1)OCO2`, for which the survival was 75%.

Take `CCOc1cc(CNCCSc2nnnn2C)cc(Cl)c1OCc1ccc(Cl)cc1`: the survival is 2% (active).

As to `Cc1ccc(NC(=O)Cn2c(CCC(=O)O)ccc2-c2cccs2)cc1Cl`, the survival is 59%.

As for `COc1cccc(NC(=O)C(=O)NCC(c2ccc3c(c2)OCO3)N2CCOCC2)c1` (configuration not stated), the survival was 49%.

As to `CNc1nc2ccccc2o1`, the survival is 89%.

Turning to `CCOCCCNC(=O)C(Cc1ccccc1)NS(=O)(=O)c1ccc2c(c1)c(=O)n(C)c(=O)n2C` (configuration not stated), the survival was 88%.

`O=C(Cc1cccs1)NC1CC(=O)N(c2ccccc2)C1` (configuration not stated): the survival was 88%.

In the case of `O=C(CN1CCSc2ccccc21)N1CCCCC1`, the survival is 78%.

Consider `Cc1ccc(-n2ncc(C(=O)Nc3ccc4c(c3)OCO4)c2C2CCN(C(=O)OC(C)(C)C)CC2)cc1`, for which the survival is 79%.

Regarding `CCOc1ccccc1NC(=O)c1c(NCc2ccc(C)o2)sc2c1CCCCC2`, the survival was 95%.

Consider `O=C(CSc1nnc(-c2ccccc2)c(-c2ccccc2)n1)Nc1ccccc1Cl`, for which the survival was 75%.

Consider `Cc1ccc(S(=O)(=O)N(CC(=O)Nc2c(C)cccc2C)c2cccc(Cl)c2)cc1`, for which the survival is 46% (active).

Regarding `CC1=C(C(=O)Nc2ccc(F)cc2F)C2(CCCCCC2)OC1=O`, the survival was 83%.

On to `Cc1ccc(-n2ncc3c(NCCc4ccccc4)ncnc32)cc1Cl`, for which the survival is 65%.

In the case of `CC(C)(C)OC(=O)N1CCC(c2c(C(=O)NCCN3CCC(Cc4ccccc4)CC3)cnn2-c2ccccc2)CC1`, the survival was 80%.

On to `CCOC(=O)c1cc(=O)n2[nH]c(-c3ccc(Br)cc3)cc2n1`, for which the survival was 93%.

As for `Cc1ccc(CS(=O)(=O)c2ncc(Cl)c(C(=O)Nc3nc4ccc(F)cc4s3)n2)cc1`, the survival was 9% (active).

Consider `CCc1c(C)nc(SCC(=O)N2CCN(c3ccccc3OC)CC2)[nH]c1=O`, for which the survival was 77%.

As for `COc1ccc(S(=O)(=O)NCCc2sc(C)nc2C)cc1F`, the survival was 88%.

`COc1cccc(N2CCN(C(=O)CCCn3c(=O)[nH]c4ccc(Br)cc4c3=O)CC2)c1`: the survival is 53%.

Take `COc1ccc(Nc2nc3ccccc3c3nnc(C)n23)cc1Cl`: the survival is 48%.

For `Cc1ccc(CNC(=O)c2ccc(-c3nc(CS(=O)c4ccccc4)c(C)o3)cc2)cc1` (configuration not stated), the survival is 88%.

As to `COc1cccc(C(=O)NCC(=O)OCc2cc(=O)n3nc(C)sc3n2)c1`, the survival is 116%.

On to `Cc1cc(C)nc(SCC(=O)Nc2ccc(N3CCOCC3)cc2)n1`, for which the survival is 82%.

As to `Cc1cc(C(=O)NCc2ccccc2Cl)c2c(C)nn(-c3cccc(F)c3)c2n1`, the survival was 68%.

On to `CC(=O)c1cccc(NC(=O)CCS(=O)(=O)c2ccc(Br)s2)c1`, for which the survival is 43% (active).

In the case of `COc1cccc(C(=O)N2CCCCC2CCN2CCCCC2)c1` (configuration not stated), the survival was 83%.

For `O=C(NCCN1CCOCC1)c1cnn2c(C(F)F)cc(-c3ccccc3)nc12`, the survival was 86%.

Regarding `Cc1cc(NC(=O)CSc2nc3c([nH]c4ccccc43)c(=O)n2-c2ccccc2F)no1`, the survival was 88%.

`CCOC(=O)CNC(=O)c1cc2c(=O)n3cccc(C)c3nc2s1`: the survival is 179%.

As to `CCOc1ccc(CCNC(=O)Cn2nnc(-c3ccc(C(F)(F)F)cc3)n2)cc1OCC`, the survival was 82%.

As for `COc1cc2nc(NCCc3cccc(C)c3)n3nc(-c4ccccc4)nc3c2cc1OC`, the survival was 59%.

For `Cc1cc(C)cc(OC(=O)c2cc(-c3ccc(Cl)cc3)on2)c1`, the survival is 94%.

Consider `CC(=O)N1c2ccccc2C(=O)C1N1CCN(c2cccc(C(F)(F)F)c2)CC1` (configuration not stated), for which the survival was 91%.

Regarding `CN(c1ccccc1)S(=O)(=O)c1nnc(NC(=O)COc2ccccc2)s1`, the survival was 56%.

Regarding `CCOc1ccc(-c2cnc(NCc3ccc(OC)cc3OC)n2C)cc1`, the survival is 37% (active).

In the case of `O=C(NC1CCCCC1)c1ccc(CSc2nc3cccnc3n2Cc2ccccc2)cc1`, the survival was 102%.

For `Brc1ccc(NCc2ccco2)cc1`, the survival is 96%.

As to `Cc1ccc(Nc2nc3ccc(C(=O)c4ccccc4)cc3n3c(C)nnc23)c(C)c1`, the survival is 105%.

As for `COc1ccccc1NC(=O)CCn1nc(-c2ccccc2)c2ccccc2c1=O`, the survival is 42% (active).

Turning to `O=C(CSc1nnc(Cc2ccccc2)o1)N(c1ccccc1)c1ccccc1`, the survival is 78%.

For the compound `CCN1CCc2c(sc(NC(=O)c3ccc(S(=O)(=O)N(C)C4CCCCC4)cc3)c2C(N)=O)C1`, the survival is 80%.

In the case of `Cn1nnc2c(NCc3ccc(Cl)cc3)ncnc21`, the survival was 81%.

Take `COc1cccc(-c2csc(N3CCN(C(=S)NCc4ccco4)CC3)n2)c1`: the survival is 91%.

Take `Cc1cccc(CN2C(=O)c3ccccc3Sc3ccc(C(=O)NCCCN4CCOCC4)cc32)c1`: the survival was 37% (active).

As to `CCOc1ccc2oc(=O)cc(CN3CCN(C(=O)c4ccc(Cl)cc4)CC3)c2c1`, the survival is 86%.

Turning to `COc1cc(-c2noc(-c3ccc(NCc4ccccc4)c([N+](=O)[O-])c3)n2)cc(OC)c1OC`, the survival is 79%.

On to `COC(=O)CNC(=O)Nc1cc(C(=O)NCc2ccc(C)cc2)ccc1N1CCCC1`, for which the survival is 76%.

Take `CCCCC1CCC(C(=O)N2CC(=O)Nc3ccc(Cl)cc3C2c2ccc(F)cc2)CC1` (configuration not stated): the survival was 40% (active).

As for `COc1ccc(NC(=O)c2cc3c(=O)n(Cc4ccco4)ccc3nc2C)c(OC)c1`, the survival is 81%.

With `O=S(=O)(Nc1cccc(-c2ccc(N3CCCC3)nn2)c1)c1ccc(F)c(C(F)(F)F)c1`, the survival is 71%.

For the compound `CCN(Cc1ccccc1)S(=O)(=O)c1cc(Br)cc2c1N(C(=O)C1CC1)CC2`, the survival was 58%.

In the case of `CC(C)(C)OC(=O)N1CCC(c2c(C(=O)NC3CCN(Cc4ccccc4)CC3)cnn2-c2cccc(F)c2)CC1`, the survival is 92%.

As for `CCCC(=O)C1=C(O)C(C(=O)OC)C(C)(C)CC1=N` (configuration not stated), the survival was 95%.

`COC(=O)c1c(NC(=O)CCCOc2cccc(C)c2)sc2c1C(C(=O)OC)CC2` (configuration not stated): the survival was 0% (active).

As for `CCOC(=O)c1cnc2c(C)c(Cl)ccc2c1Nc1ccc(N2CCOCC2)cc1`, the survival is 43%.

As for `Cc1ccc(C)c(NC(=O)CCc2nc3cccnc3n2Cc2cccs2)c1`, the survival is 73%.

As to `CCc1nc2ccccc2n1CCCCOc1ccc(Cl)cc1`, the survival is -3% (active).

Turning to `Cc1ccc(-c2nnn3c2nc(NC2CCC(C)CC2)c2ccccc23)cc1` (configuration not stated), the survival was -4% (active).

Consider `CCOC(=O)N1CCC(NC(=O)c2cnn(-c3ccc(F)cc3F)c2C2CCN(C(=O)OC(C)(C)C)CC2)CC1`, for which the survival is 71%.

As to `CC(=O)N1CCc2cc(S(=O)(=O)NC(CC(C)C)C(=O)NCCc3ccccc3)ccc21` (configuration not stated), the survival was 78%.

For `COc1ccc(NC(=O)CN(c2cccc(C)c2C)S(=O)(=O)c2ccccc2)cc1OC`, the survival was 61%.

As to `Cc1ccc(C(C)C)c(OCC(=O)N2CCC(c3nc4ccccc4o3)CC2)c1`, the survival is 80%.

With `CC(Oc1ccccc1)C(=O)Nc1nc2ccc(S(N)(=O)=O)cc2s1` (configuration not stated), the survival was 102%.

In the case of `CCc1ccc(N(CC)C(=O)c2cc3c(=O)oc4ccc(C)cc4c3s2)cc1`, the survival is 42% (active).

For the compound `CCN(c1ccccc1C)S(=O)(=O)c1nnc(NC(=O)c2ccccc2C)s1`, the survival was 15% (active).

For the compound `Cc1cccc(OCCSc2nc3ccc(NC(=O)COc4ccccc4)cc3s2)c1`, the survival is 78%.

Turning to `COc1cccc(-c2nc(S(=O)(=O)c3ccc(C)cc3)c(N3CCCCC3)o2)c1`, the survival was 47%.

As for `O=C(NCc1ccco1)c1ccc2c(c1)N(Cc1cccc(Cl)c1)C(=O)c1ccccc1S2=O` (configuration not stated), the survival was 63%.

Consider `Cc1ccc(CNC(=O)CCN2C(=O)COc3ccc(C)cc32)cc1`, for which the survival is 50% (active).

Regarding `CCn1c(=O)n(-c2ccc(F)cc2)c(=O)c2sc3ccccc3c21`, the survival was 88%.

On to `CCOC(=O)c1cc(-c2ccccc2)n(-c2cccc(C(=O)Nc3ccc(OCC)cc3)c2)c1C`, for which the survival was 37% (active).

Regarding `O=C(NCCC1=CCCCC1)C1CC(O)CN1C(=O)Nc1ccccc1` (configuration not stated), the survival is 87%.

For `Cc1ccccc1OCC(=O)Nc1ccc2[nH]c(=O)sc2c1`, the survival was 133%.

For `Clc1ccccc1N1CCN(c2ncnc3c2c(-c2ccccc2)cn3-c2ccccc2)CC1`, the survival is 80%.

For `O=C(CSc1c2c(nc3ccc(Cl)cc13)CCCC2)NCc1ccccc1Cl`, the survival is 119%.

`CCOc1ccc(NC(=O)CSc2nnnn2C2CCCC2)cc1`: the survival was 68%.

For the origin of these results see PubChem BioAssay AID463173 (ICCB-Longwood Screening Facility, Harvard Medical School, 2010).
